# According to PubChem BioAssay (NCATS):
# Records with an inconclusive call do not appear. Entries that show only a call come without a potency. Active and inactive are the calls of the source. Unless noted, calls follow the shape of the dose curve; as a rule, active = well fitted curve in the direction sought with a large enough effect; inconclusive = small, poorly fitted or top-dose-only effect, or another doubt; inactive = no such curve, though single readings can be large; an effect the other way counts as inactive or inconclusive.
# Legend:
# [1] = qHTS assay for small molecule agonists of the antioxidant response element (ARE) signaling pathway (AID 651741; active = well fitted activation curve with a large enough effect in the signal ratio; the % refers to the signal ratio; also: potency is read from the fitted curve at half-maximal effect)
# Method in brief: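 Agonist activity is measured as ARE-driven beta-lactamase expression in a stable HepG2 reporter line, using 16 h compound treatment at 37 C and a FRET substrate fluorescence readout after 2 h.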
# [2] = qHTS assay for small molecule activators of the p53 signaling pathway (AID 651743; active = well fitted activation curve with a large enough effect in the signal ratio, not every such curve was filed as active; the % refers to the signal ratio); settings: HCT-116 p53RE-bla, beta-lactamase FRET ratio, 16 h; stronger effect = higher value
# Method in brief: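 A beta-lactamase reporter under p53 response element control, stably carried by HCT-116 cells, reported pathway activation. Test compounds were applied for 16 hours at 37 C, and fluorescence was measured 2 hours after adding the B/G FRET substrate.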
# [3] = qHTS assay for small molecule activators of the nuclear factor-kappa B (NF-kB) signaling pathway (AID 651749; active = well fitted activation curve with a large enough effect in the signal ratio; the % refers to the signal ratio); settings: NF-kB-bla ME-180 cells, beta-lactamase FRET ratio, 16 h; stronger effect = higher value
# Method in brief: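 FRET-based beta-lactamase detection in ME-180 cells reports NF-kB response-element-driven transcription following overnight (16 hr) compound treatment.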
# [4] = qHTS Assay for Identification of Small Molecule Agonists for NFkB Signaling Pathway. (AID 624478);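 also: compounds tested together with TNF alpha at its EC50 of 10 pM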
# Method in brief: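 Read-out: 460/530 nm emission at 405 nm excitation after 2 h LiveBLAzer loading; ME-180 NFkB-bla reporter cells exposed 5 h at 37 C to compounds with 10 pM TNF alpha final.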
# [5] = qHTS Assay for Identification of Small Molecule Antagonists for NFkB Signaling Pathway. (AID 624479; calls by dose curve;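 also: pathway stimulated with TNF alpha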; also: potency is read from the fitted curve at half-maximal effect)
# [6] = Cell Proliferation Assay against the TMD8 Cell Line (AID 651645); settings: TMD8 DLBCL cell line proliferation/viability; at 46.1 µM (top of the series) unless noted;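 also: cells exposed to compound for 48 h before reading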
# Method in brief: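 TMD8 cells, 500/well in RPMI with 5% FBS, dosed immediately and grown 48 h at 37 C, 5% CO2. CellTiter-Glo luminescence normalised to DMSO 100% and 9.2 uM bortezomib (final) 0%.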
# [7] = Cell Proliferation Assay against the HBL1 Cell Line (AID 651646); settings: HBL1 DLBCL cells; at 46.1 µM (top of the series) unless noted;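 also: cells exposed to compound for 48 h before reading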
# Method in brief: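 CellTiter-Glo luminescence after 48 h compound exposure at 37C gives percent activity, with DMSO as 100% and 9.2 uM bortezomib final as 0%. Cells: 500 log-phase HBL1 per well, RPMI plus 5% FBS.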
# [8] = Cell Proliferation Assay against the TMD8 Cell Line (Caspase readout at 16 hrs) (AID 651712)
# Method in brief: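 Caspase-Glo luminescence measured apoptosis after a 16 h, 37 C compound exposure of TMD8 cells (500 cells/well, 5% FBS RPMI). DMSO set 0% and bortezomib at 9.2 uM final set 100% activity.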
# [9] = Cell Proliferation Assay against the TMD8 Cell Line (Caspase readout at 8 hrs) (AID 651713); also: potency is read from the fitted curve at half-maximal effect
# Method in brief: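 Apoptosis readout: caspase 3/7 luminescence (Caspase-Glo), 15 min RT. Cells: TMD8, 500/well, RPMI + 5% FBS, no phenol red. Exposure 8 h, 37C. % activity vs DMSO = 0, bortezomib 9.2 uM final = 100.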
# [10] = Cytotoxicity counterscreen for NFkB agonists and antagonists (AID 624476);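 also: cells exposed to compound for 48 hours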; also: potency is read from the fitted curve at half-maximal effect
smiles,measurement,setting,value
O=c1cc(-c2ccccc2)oc2cc(O)cc(O)c12,Potency,[1],10.9 µM (active)
same,activation,[2],22.8% (inactive)
same,activation,[3],-2.47% (inactive)
Cc1ccc(F)c(NC(=O)Nc2ccc(-c3cccc4[nH]nc(N)c34)cc2)c1,outcome,[4],inactive
same,Potency,[5],1.49 µM (active)
same,viability (% of control),[6],4.9%
same,"viability, percent of control",[7],8.04%
same,Potency,[8],inactive
same,Potency,[9],inactive
Clc1ccc(-c2nc3sccn3c2C=NOCc2ccc(Cl)c(Cl)c2)cc1,outcome,[4],inactive
same,Potency,[5],inactive
same,viability (% of control),[6],74.9%
same,"viability, percent of control",[7],4.32%
same,Potency,[8],inactive
same,Potency,[9],inactive
CCOC(CN1C(=O)[C@](CC(=O)Nc2ccc(C)cc2)(NC(=O)Nc2ccc(C)cc2)c2ccccc21)OCC,outcome,[4],inactive
same,Potency,[5],18.8 µM (active)
same,viability (% of control),[6],16.8%
same,"viability, percent of control",[7],4.35%
CO[C@@H](C(=O)N1Cc2[nH]nc(NC(=O)c3ccc(N4CCN(C)CC4)cc3)c2C1)c1ccccc1,Potency,[10],inactive
same,outcome,[4],inactive
same,viability (% of control),[6],3.09%
O=C(Nc1ccccc1-c1cn2c(CN3CCNCC3)csc2n1)c1cnc2ccccc2n1,outcome,[4],inactive
same,Potency,[5],inactive
same,viability (% of control),[6],2.49%
same,"viability, percent of control",[7],2.43%
same,Potency,[8],inactive
CS(=O)c1ccc(-c2nc(-c3ccc(F)cc3)c(-c3ccncc3)[nH]2)cc1 (configuration not stated),Potency,[10],inactive
same,outcome,[4],inactive
same,Potency,[5],inactive
same,Potency,[8],inactive
same,Potency,[9],inactive
COc1cc2nc(-c3ccc(N4CCN(C)CC4)cc3)nc(NCCN3CCOCC3)c2cc1OC,Potency,[5],inactive
same,viability (% of control),[6],1.8%
same,"viability, percent of control",[7],5.66%
same,Potency,[9],29.6 µM (active)
O=C(O)CCC1CCC(c2cc(F)ccc2F)(S(=O)(=O)c2ccc(Cl)cc2)CC1 (configuration not stated),Potency,[10],inactive
same,outcome,[4],inactive
same,Potency,[5],inactive
same,viability (% of control),[6],98.2%
same,"viability, percent of control",[7],95.2%
same,Potency,[8],inactive
same,Potency,[9],inactive
COc1cc(Nc2ncc(F)c(Nc3ccc4c(n3)NC(=O)C(C)(C)O4)n2)cc(OC)c1OC,Potency,[10],13.2 µM (active)
same,outcome,[4],inactive
same,viability (% of control),[6],17.5%
same,"viability, percent of control",[7],56.6%
same,Potency,[8],inactive
same,Potency,[9],inactive
CN1CCN(CCOc2cc(OC3CCOCC3)c3c(Nc4c(Cl)ccc5c4OCO5)ncnc3c2)CC1,outcome,[4],inactive
same,viability (% of control),[6],17.4%
same,"viability, percent of control",[7],19.4%
O=C(N[C@@H](c1ccccc1)[C@@H]1CCCCN1)c1cccc(C(F)(F)F)c1Cl,Potency,[10],inactive
same,outcome,[4],inactive
same,Potency,[5],inactive
same,viability (% of control),[6],74.3%
same,"viability, percent of control",[7],28.1%
same,Potency,[9],inactive
O=C(Nc1cc(Cl)cc2c1[nH]c1cnccc12)c1cccnc1,Potency,[10],inactive
same,outcome,[4],inactive
same,Potency,[5],18.8 µM (active)
same,viability (% of control),[6],1.73%
same,"viability, percent of control",[7],32.9%
same,Potency,[9],inactive
O=c1cc(CN2CCOCC2)occ1OCCCCCSc1ccnc2cc(C(F)(F)F)ccc12,outcome,[4],inactive
same,viability (% of control),[6],6.87%
same,"viability, percent of control",[7],20.4%
